Laboratory results reported in PubChem BioAssay.
A number with no mark means an inactive call. The rule behind the calls is not given here.

target: Pantothenate synthetase (Mycobacterium tuberculosis (strain ATCC 25618 / H37Rv)) (UniProt P9WIL5); experiment: Recombinant Mtb pantothenate synthetase (PanC) inhibitors, coupled enzyme, confirmatory (AID 375); conditions: coupled enzyme assay; at 10 µM, active compounds read high;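 note: 0% = full reaction with vehicle and 100% = no enzyme background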
Sequence (P9WIL5 whole entry, looked up): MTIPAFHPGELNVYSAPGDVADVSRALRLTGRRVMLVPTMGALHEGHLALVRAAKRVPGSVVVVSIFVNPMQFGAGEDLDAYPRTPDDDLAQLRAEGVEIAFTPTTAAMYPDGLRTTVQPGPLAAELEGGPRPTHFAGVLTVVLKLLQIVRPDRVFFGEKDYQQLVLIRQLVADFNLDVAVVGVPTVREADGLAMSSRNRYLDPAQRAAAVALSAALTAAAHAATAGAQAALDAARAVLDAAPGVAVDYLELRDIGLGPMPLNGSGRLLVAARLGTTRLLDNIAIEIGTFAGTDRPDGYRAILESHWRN

SMILES | inhibition [%]
COc1ccc(NC(=O)CCCN2C(=O)C3C4C=CC(C4)C3C2=O)c(OC)c1 (stereo not given) | 2
O=C(CSc1nnnn1-c1ccccc1)c1cc2ccccc2oc1=O | 0
CCOC(=O)CSc1nnc(CNC(=O)c2ccc(S(=O)(=O)N3CCCC3)cc2)n1C | 10
CCCN(CCC)C(=O)C1CCN(c2cc(C)nc3c(-c4ccc(OC)c(OC)c4)c(C)nn23)CC1 | 0
O=C(O)c1[nH]nc2c1COc1ccccc1-2 | 6
CC(c1ccccc1)N1C(=O)c2ccc(C(=O)NCc3ccco3)cc2C1=O (stereo not given) | 1
CCOC(=O)c1sc(NC(=O)c2noc3c2CCCC3)c(C(=O)OCC)c1C | 0
Cc1ccc(S(=O)(=O)N(CC(=O)N2CCOCC2)CC(=O)N2CCOCC2)cc1 | 0
Cc1cc(/N=C/N(C)C)on1 | 0
COCCNC(=O)CN1CCN(Cc2cccc(Cl)c2)C1=O | 0
COc1ccc(OC)c(-n2nnnc2SCC(=O)NCc2ccc3c(c2)OCO3)c1 | 0
CCOC(=O)CNC(=O)CSc1nc(N(C)C)nc(N2CCOCC2)n1 | 6
C1=Nc2c(NCc3ccccc3)ncnc2Oc2ccccc21 | 0
CCOC(=O)N1CCN(c2c(N3CCN(c4ccccc4OC)CC3)c(=O)c2=O)CC1 | 0
CCOC(=O)CN1C2=NCCN2c2ccccc21 | 6
CCCCOCCCNC(=O)c1cccs1 | 0
Cc1ccc(S(=O)(=O)N2CCOCC2)cc1C(=O)Nc1ccc(-c2cn3ccsc3n2)cc1 | 3
CSC1=NCCN1C(=O)c1ccc(S(=O)(=O)N2CCCC2)cc1 | 0
COC(=O)Nc1sccc1C(=O)Nc1sccc1C(=O)OC | 0
C=CCN1C(=O)C2(/C(=C(\O)c3ccc4c(c3)OCCO4)C(=O)C(=O)N2CCCOC)c2ccccc21 (stereo not given) | 0

SMILES | inhibition [%]
CCOc1ccc(C(=O)N(CN2CCCC2=O)c2ccc(C)cc2)cc1 | 0
O=C1C(Cl)=C(N2CCOCC2)C(=O)N1CCc1ccccc1 | 4
CCOc1ccccc1C(=O)NC(C)c1ccc2c(c1)OCO2 (stereo not given) | 0
CC1=CCC2C(=O)N(c3nc(C)cc(C)n3)C(=O)C2C1 (stereo not given) | 0
O=C1c2ccccc2C(=O)N1CCCCN1CCN(CCCCN2C(=O)c3ccccc3C2=O)CC1 | 5
CCOC(=O)N1CCN(C(=O)c2ccc3c(=O)n(Cc4ccc(OC)cc4)c(=S)[nH]c3c2)CC1 | 4
CCOC(=O)C1=C(CN2CCOCC2)NC(=O)NC1c1cc(C)ccc1C (stereo not given) | 2
C[N+](C)(C)CCOP(=O)([O-])OC[C@H](O)CO | 1
CCCOc1ccc([C@@H]2C3CN(C(=O)OCC)CC=C3C(C#N)=C(N)C2(C#N)C#N)cc1OC (stereo not given in full) | 1
CCC(Oc1ccc2ccccc2c1)C(=O)O (stereo not given) | 0
COC(=O)C1=C(C)NC(C)=C(C(=O)OC)C1c1ccccc1[N+](=O)[O-] | 0
CCOc1ccc(-c2nc(N)ncc2-c2ccccc2)c(O)c1 | 0
Nc1nonc1C(=O)NCCNCc1cc(Br)ccc1OCc1ccccc1F | 0
COC(=O)c1cc2ccsc2n1Cc1nc(-c2ccc(OC)cc2)oc1C | 9
N#Cc1c(NC(NC(=O)c2ccco2)C(=O)c2ccccc2)sc2c1CCCC2 (stereo not given) | 2
O=c1c(-c2ccc(F)cc2)coc2c3c(ccc12)OCCO3 | 11
CCOC(=O)CSc1nc(C)c(C(=O)OCC)s1 | 0
Cc1nc2c(-c3ccc(F)cc3)c(C)nn2c(C)c1CCC(=O)NC(C)CCc1ccco1 (stereo not given) | 0
COc1ccc(C)cc1-n1c(N)c(C#N)c(C#N)c1-c1ccc(OC)c(OC)c1OC | 4
CCCCS(=O)(=O)NC1=NCN(C2CCN(Cc3ccccc3)CC2)CN1 | 5
